Laboratory results as given in PubChem BioAssay AID463173 (ICCB-Longwood Screening Facility, Harvard Medical School, 2010).
In all, about 52,000 compounds went through this assay and about 4,300 (8.3%) were called active. What follows is part of a selection rich in actives, with near analogues and random picks from the rest. A number with no mark means an inactive call. Cut-off read from the data, not from the text of the source: active = survival mostly below about 52% (no sharp cut-off); inactive = mostly above about 56%.

What follows are compounds tested on DeltatarO mutant (assay: S. aureus survival, RN4220 and DeltatarO strains – OD600, teichoic acid synthesis inhibitors, primary screen (AID 463173)). Details: S. aureus RN4220 wild type/DeltatarO growth, OD600, 18 h, hits give low values, screened at 18.75 µg/mL (by protocol).
In the case of `CCOc1ccc(S(=O)(=O)NCC(c2ccc(N(C)C)cc2)N2CCCC2)cc1` (configuration not stated), the survival is reported as 107%.
`O=C(NCCc1csc(-c2cccc(F)c2)n1)c1ccco1` gave a survival of 94%.
Compound `N#Cc1ccc(CSc2nnc(-c3ccc(Br)cc3)o2)cc1` has a survival of 87%.
`Cc1ccc(-n2c(SCC(=O)NCc3ccccc3)nc3n[nH]c(C)c3c2=N)cc1Cl` was tested, and the survival was -5% (active).
In the case of `Cc1ccc(NC(=O)c2oc3ccccc3c2NC(=O)c2cc3ccccc3o2)cc1`, the survival is reported as 94%.
With `COc1ccc(OCC(=O)NC(Cc2c[nH]c3ccccc23)C(=O)O)cc1` (configuration not stated) the survival was 60%.
With `Cc1ccc(CNC(=O)CC(C)S(=O)(=O)c2cc3c(cc2C)NC(=O)CO3)cc1` (configuration not stated) the survival was 89%.
`Cc1ccc(S(=O)(=O)c2nc(-c3cccs3)oc2SC(C)c2ccccc2)cc1` (configuration not stated) was tested, and the survival was 55%.
With `COc1ccc(OC)c(NC(=O)C2=C(C)C(=O)OC23CCN(C(C)C)CC3)c1` the survival was 32% (active).
In the case of `CCc1cccc(C)c1NC(=O)CSc1nc(C)cc(C)c1C(=O)Nc1ccccc1`, the survival is reported as 44%.
With `COc1cc(C(=O)n2nc(C)c(Sc3ccc(Cl)cc3)c2C)cc(OC)c1OC` the survival was 57%.
`Cc1cc(C)c2c(=O)cc(C(=O)Nc3ccc(S(=O)(=O)N(C)Cc4ccccc4)cc3)oc2c1` was tested, and the survival was 61%.
`COc1ccccc1-c1nc(SCC(=O)c2ccccc2)n[nH]1` was tested, and the survival was 53% (active).
Work on `Cc1cc(N2CCC(C)CC2)nc2ccc(NC(=O)Cc3c(F)cccc3Cl)cc12` yielded a survival of 56%.
`COc1ccc(N(C)C(=O)CCn2cnc3onc(-c4ccc(F)cc4)c3c2=O)c(OC)c1` was tested, and the survival was 92%.
Work on `CCCNC(=O)N1CCN(S(=O)(=O)c2ccc3c(ccn3C)c2)CC1` yielded a survival of 83%.
Work on `COc1ccc(C(=O)Nc2cccc(-c3nc4cccnc4s3)c2C)c(OC)c1` yielded a survival of 103%.
Compound `CCC(Oc1ccccc1)C(=O)Nc1nnc(S(=O)(=O)N(CC)CC)s1` (configuration not stated) has a survival of 104%.
With `Cc1ccc(NC(=O)CCn2nc(-c3ccccc3)c3ccccc3c2=O)c(C)c1` the survival was 52% (active).
With `Cn1c(SCc2ccccc2)nnc1-c1ccccc1` the survival was 93%.
`Cc1ccc(C(=O)N(Cc2ccc(N(C)C)cc2)Cc2ccco2)cc1` gave a survival of 73%.
With `Cc1c(C(=O)N2CCC(c3nc4ccccc4s3)CC2)oc2cc(Br)ccc12` the survival was 107%.
`CCOC(=O)c1[nH]cnc1C(=O)Nc1ccc(F)cc1` gave a survival of 64%.
`CC1CCN(S(=O)(=O)c2nnc(NC(=O)c3cccc(F)c3)s2)CC1` was tested, and the survival was 31% (active).
`O=S(=O)(NCC(c1cccs1)S(=O)(=O)c1ccccc1)c1ccc(F)c(C(F)(F)F)c1` (configuration not stated) showed a survival of 92%.
`Cc1ccc(-n2c(CCC(=O)O)ccc2-c2cccs2)cc1C` gave a survival of 46%.
For `CCOC(=O)c1ccccc1NC(=O)c1cn(CC(C)C)c(=O)c2cc(OC)c(OC)cc12`, the survival was 53%.
`Cc1cccc(-c2nc(SCCCOc3ccc(Cl)c(C)c3)n3[nH]c(=O)cc3n2)c1` showed a survival of 72%.
With `O=C(NCc1ccc(Cl)cc1)NCc1noc2ccccc12` the survival was 41%.
`CCOC(=O)c1ccn(-c2nc(-c3cccc(OC)c3)cc(C(F)(F)F)n2)n1` was tested, and the survival was 18% (active).
Work on `Cc1ccc(OCC(=O)Nc2cccc(C(=O)OCc3cc(=O)n4c(C)csc4n3)c2)cc1` yielded a survival of 89%.
In the case of `COC(=O)c1ccc(NC(=O)NC(C)c2c(-n3cccc3)sc(C)c2C)cc1` (configuration not stated), the survival is reported as 52%.
`COc1ccc(CCNC(=O)c2c(O)nc3ccccn3c2=O)cc1` showed a survival of 81%.
Work on `O=C(CN1C(=O)C2(SCC(=O)N2c2ccc(F)c(F)c2)c2ccccc21)Nc1ccccc1F` (configuration not stated) yielded a survival of 94%.
Compound `O=C(Nc1ccc(F)cc1F)c1c2c(nc3ccccc13)C(=O)N(C1CCCCC1)C2` has a survival of 81%.
In the case of `CCNC(=O)Nc1ccc2nc(C)n(Cc3cccc(Cl)c3)c(=O)c2c1`, the survival is reported as 104%.
Work on `COc1ccccc1NC(=O)C1=C(C)Nc2sc(C#N)c(N)c2C1c1ccco1` (configuration not stated) yielded a survival of 76%.
Compound `Cc1ccc(NS(=O)(=O)c2ccc(-c3cc(C)no3)cc2)c(Br)c1` has a survival of 75%.
Work on `CCOC(=O)c1ccc(N2C(=O)c3n[nH]c(-c4ccco4)c3C2c2cccc(OC)c2)cc1` (configuration not stated) yielded a survival of 91%.
`Cc1cccc(Cc2cnc(NC(=O)C3Cc4ccc(C)cc4C(=O)O3)s2)c1` (configuration not stated) was tested, and the survival was 85%.
Work on `COc1cccc(CNC(=O)CCc2nnc3n(CC(C)C)c(=O)c4ccccc4n23)c1` yielded a survival of 85%.
For `O=C(NCc1ccccc1)c1ccc2nc(CCc3ccccc3)oc2c1`, the survival was 0% (active).
`CCc1ccc(NC(=O)N2CCN(C(=O)c3nsc4ccccc34)CC2)cc1` was tested, and the survival was 87%.
Compound `CC(C)Oc1ccc(CNC(=O)CCCn2c(=O)c3cccn3c3cccnc32)cc1` has a survival of 111%.
In the case of `Cc1ccc(CNC(=O)Cn2c(=O)ccc3cc(S(=O)(=O)N4CCC(C)CC4)ccc32)cc1`, the survival is reported as 37% (active).
`C#CCn1c(C2CC(=O)N(c3ccc(OCC)cc3)C2)nc2ccccc21` (configuration not stated) showed a survival of 62%.
In the case of `COc1ccc(OC)c(NC(=O)CSC2=Nc3ccccc3C3=NC(CC(=O)NCc4ccc5c(c4)OCO5)C(=O)N23)c1` (configuration not stated), the survival is reported as 80%.
For `CS(=O)(=O)N1CCC(n2c(C(F)(F)F)nc3cccnc32)CC1`, the survival was 47% (active).
With `Cc1ccc(NC(=O)CCN2C(=O)c3ccccc3Sc3ncccc32)cc1` the survival was 66%.
`Cc1ccc(C(C)C)c(OCC(=O)Nc2ccc3c(c2)nc(CCNC(=O)c2ccco2)n3C)c1` was tested, and the survival was 54%.
Compound `CCn1nc(C)c(CCN(C)C(=O)Nc2cc(OC)c(OC)c(OC)c2)c1C` has a survival of 89%.
`COc1ccc(CCNC(=O)c2ccc3c(c2)N(Cc2cc(C)ccc2C)C(=O)c2ccccc2S3=O)cc1OC` (configuration not stated) showed a survival of 70%.
With `CCOc1ccc(S(=O)(=O)N(CC(=O)Nc2ccc(OC)c(Cl)c2)c2ccccc2)cc1` the survival was 75%.
In the case of `Cc1ccc2nc(CSc3nnc(NC(=O)C(C)C)s3)cc(=O)n2c1`, the survival is reported as -1% (active).
With `CN(C)CCNC(=O)C(=O)NCC(c1cccnc1)N1CCN(c2ccc(F)cc2)CC1` (configuration not stated) the survival was 69%.
With `Brc1ccc(-c2ccc(CNCCSc3nnnn3-c3ccccc3)o2)cc1` the survival was 67%.
In the case of `CCOc1ccc(CN2CCN(S(=O)(=O)c3ccc(Cl)cc3)CC2)cc1`, the survival is reported as 27% (active).
`CCn1cc2nc(SCc3c(F)cccc3Cl)n(CCc3ccccc3)c(=O)c2n1` was tested, and the survival was 52% (active).
With `CC(Nc1ccc(-c2nc(-c3ccncc3)no2)cc1[N+](=O)[O-])c1ccccc1` (configuration not stated) the survival was 42% (active).
`CCC(=O)OCCN1C(=O)c2ccccc2C1=O` gave a survival of 91%.
With `CCc1nc2ccc(C(=O)NCCc3ccc(OC)c(OC)c3)cc2nc1CC` the survival was 88%.
For `CCOc1ccc(OCC)c(NS(=O)(=O)c2ccc3[nH]c(=O)ccc3c2)c1`, the survival was 8% (active).
`Cc1ccc(NC(c2nnc(-c3ccccc3)o2)c2ccccc2F)c(Cl)c1` (configuration not stated) showed a survival of 85%.
Work on `CSc1nnc(-c2ccncc2)n1C` yielded a survival of 97%.
Compound `Cc1ccc(CC(=O)Nc2c(C(=O)N3CCN(c4ccccc4F)CC3)oc3ccccc23)cc1` has a survival of 74%.
Work on `CCOc1ccc(CCNC(=O)c2ccc3nc(CC)c(CC)nc3c2)cc1` yielded a survival of 91%.
Compound `CCC(NC(C)=O)c1ccccc1` (configuration not stated) has a survival of 71%.
`CCOC(=O)C1CCN(C(=O)CN(c2cc(Cl)ccc2OC)S(C)(=O)=O)CC1` was tested, and the survival was 95%.
For `CCCOc1ccc(-c2nonc2NC(=O)c2oc3ccc(C)cc3c2C)cc1OCCC`, the survival was 49%.
Work on `CC(=O)c1cccc(NC(=O)c2cc3c(s2)-c2c(C)cccc2OC3)c1` yielded a survival of 120%.
Compound `CCCCCNC(=O)c1c[nH]c2ccc(S(=O)(=O)N3CCC(C)CC3)cc2c1=O` has a survival of 97%.
For `COc1cccc(N2CC(NC(=O)c3ccc(S(=O)(=O)N4CCCCC4)cc3)CC2=O)c1` (configuration not stated), the survival was 92%.
With `Cc1cccc(C(=O)Nc2nnc(S(=O)(=O)N3CCOCC3)s2)c1` the survival was 58%.
For `O=C(CCC(=O)N1CC2CCCN2c2ccccc21)NCc1cccc(Cl)c1` (configuration not stated), the survival was 37% (active).
In the case of `Cc1ccccc1C(=O)NCc1nc(-c2ccc(Cl)cc2)no1`, the survival is reported as 47% (active).
Compound `O=C(NCc1ccco1)c1ccc2c(c1)N(Cc1ccccc1F)C(=O)c1ccccc1S2=O` (configuration not stated) has a survival of 90%.
`CCCCOc1cccc(C(=O)Nc2cc(NC(=O)c3ccco3)ccc2OC)c1` was tested, and the survival was 23% (active).
`Cc1cc(Nc2ccc(F)cc2)nc(-n2nc(C)cc2C)n1` gave a survival of 70%.
`NC(=O)C1CCN(C(=O)Cn2c(-c3cccs3)cc3ccccc32)CC1` showed a survival of 73%.
`Cc1ccc(Nc2nc3ccc(C)cc3nc2-n2nc(C)cc2C)c(C)c1` showed a survival of 81%.
`Cc1ccc(CNC(=O)COCc2cc(-c3ccc4c(c3)OCO4)on2)cc1` showed a survival of 75%.
With `CCC(=O)N1CCc2cc(Br)cc(S(=O)(=O)CCC(=O)NCCc3ccccc3Cl)c21` the survival was 72%.
With `Cc1ccc(CNC(=O)CN2C(=O)CCn3nc(-c4ccccc4)cc32)cc1` the survival was 72%.
In the case of `Cc1ccc(NC(=O)c2ccc(=O)n(CC(=O)Nc3cccc(C)c3)n2)cc1`, the survival is reported as 72%.
`N#Cc1cnc(SCCc2ccccc2)nc1N` gave a survival of 81%.
In the case of `CCc1ccc(C(=O)c2cn(CC(=O)Nc3ccc4c(c3)OCCO4)c3ccc(F)cc3c2=O)cc1`, the survival is reported as 78%.
In the case of `COc1ccc(C)cc1-n1cnc2cc(C(=O)NC3CCCC3)ccc21`, the survival is reported as 119%.
Compound `CCOc1ccc(NS(=O)(=O)c2ccc(NC(=O)N3CCCC3)cc2)cc1` has a survival of 101%.
Compound `COc1ccc(CN(Cc2ccco2)c2cnc(S(C)(=O)=O)nc2C(=O)Nc2ccc(F)cc2)cc1` has a survival of 49%.
For `CCCSc1nnc2n(-c3cccc(C)c3)c(=O)c3c4c(sc3n12)CCCC4`, the survival was 5% (active).
With `O=C(CSc1ncn(-c2ccccc2)n1)c1ccc(Cl)cc1` the survival was 74%.
For `O=C(c1ccc2c(Cl)c3c(nc2c1)CCCC3)N1CCN(c2ccccc2)CC1`, the survival was 20% (active).
